The supplement of paper PMC6555819

Columns and labels:
Assay in all cases: PBM binding z-score (relative to random genomic background probes); higher = stronger binding; sequences stand for … in GC…GCGATTGACAGCGTAGAATGAAGG
[1] = tested on: RARb homodimer (NR concentration 270 nM)
How it was run: (§1)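 Custom Agilent 4×180K protein-binding microarrays carried double-stranded probes. Their 34-nt variable regions held direct-repeat seeds, single-nucleotide variants, half-site ablations and random human genomic background sequences. Arrays were incubated 1 h with ligand-free nuclear receptor dimers in PBS pH 7.4, 2% milk, 0.02% Triton X-100, 1 mM DTT, 0.2 mg/mL BSA and 0.4 mg/ml salmon testes DNA. Antibodies against each partner (one per run) detected binding, and scanned fluorescence was regression-normalized. Binding z-scores use random background probes as reference.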

[2] = tested on: RARg:RXRa (NR concentration 270 nM, RXRa partner concentration 90 nM)
How it was run: as §1

[3] = tested on: RARg homodimer (NR concentration 270 nM)
How it was run: as §1

[4] = tested on: RXRa DBDmut IVT, anti-RXR (DBD mutation: RXRa K156A/R161A, NR concentration 90 nM)
How it was run: as §1

[5] = tested on: RXRa homodimer (NR concentration 180 nM)
How it was run: as §1

[6] = tested on: THRa:RXRa (NR concentration 90 nM, RXRa partner concentration 90 nM)
How it was run: as §1

[7] = tested on: THRa homodimer (NR concentration 90 nM)
How it was run: as §1

[8] = tested on: VDR homodimer (NR concentration 270 nM)
How it was run: as §1

Sequence | PBM binding z-score [1] | PBM binding z-score [2] | PBM binding z-score [3] | PBM binding z-score [4] | PBM binding z-score [5] | PBM binding z-score [6] | PBM binding z-score [7] | PBM binding z-score [8]
CATACTGGGCCACGAAAGGTCATTGATTCAGTGA | 4.71 | 4.59 | 4.63 | 0.963 | 4.9 | 3.87 | 1.47 | 2.45
AGAATGAGGTTAAGATAAGGGAAACAGAATACAT | 1.07 | 2.11 | 1.69 | 0.785 | 2.6 | 2.71 | 1.05 | 0.183
CCTACTGGGCCATTCAGAGGTCATTGGTCATATG | 4.14 | 4.18 | 2.64 | 0.884 | 3.6 | 3.14 | 1.34 | 3.34
ATCTCTAGGTAAAGGTTCAGTGAATCCCGAGGAT | 1.24 | 1.03 | 1.05 | 0.869 | 1.01 | 1.1 | 0.351 | 1.99
TCTATTAGTTGAAGCGCAACCGACGAGTCCGTTT | -0.298 | -0.0942 | -0.507 | 1.16 | 0.302 | -0.201 | -0.12 | 0.818
CGAAAGAGGGCATGAGTTGATAGCAAATGCCGAT | 1 | 1.76 | 1.96 | 1.67 | 1.27 | 0.416 | -0.334 | 1.1
CAAACTAGGTCACAGATGTCAAAGTCCGTGCGTA | 3.51 | 4.42 | 4.89 | 2.36 | 3.86 | 3.36 | 1.68 | 1.91
CTGCCAAGGTGAACAAGGTCGTTGATTACTATTC | 2 | 1.66 | 1.29 | 1.04 | 1.58 | 3.07 | 1.67 | 1.56
CGAACTAGGTAATCCAGGACAGTGAATACATTGA | -0.194 | 0.0775 | 0.29 | 0.502 | -0.0168 | 1.85 | 0.946 | -0.254
TCGAGTAGTTTACCAATGGGGCATTCAGCTTTCT | 0.239 | -0.401 | -0.51 | 0.878 | -0.356 | -0.217 | -0.644 | -0.305
TCTTGTAGATCAAAAGTTAAGAAAGCCGAAGCCT | -0.728 | 0.0681 | -0.147 | 0.742 | 0.126 | -0.34 | -1.33 | -0.181
CGTCCAAGGTCAATGCTATGTCAGTGAAAGCATT | 4 | 5.86 | 6.28 | 3.14 | 4.94 | 3.81 | 1.93 | 2.37
CCTAGCAGGCCAGGGTCACTCAGGCATTTCGCTT | 2.73 | 2.77 | 2.03 | 0.226 | 3.07 | 2.58 | 0.878 | 1.07
CCGACTGGAGCATAAGGTTACCATAAGCCAGCCC | 1.28 | 0.447 | 0.266 | 0.0357 | 0.901 | 1.96 | 1.77 | 0.144
CGAACTAGGTCATCCAGGATAGTGAATACATTGA | 3.03 | 3.82 | 4.37 | 2.18 | 2.75 | 3.26 | 1.49 | 0.935
TCTCGGAGGACACGAAGGTTAGAGCTTTCCAGAG | 1.26 | 0.969 | 1.89 | 0.169 | 0.126 | 1.59 | 0.277 | -0.226
CCTTACGGGTCACTCCAGGTAATAGCATCGGAGT | 2.75 | 4.2 | 4.02 | 1.48 | 4.32 | 4.97 | 0.347 | 1.19
CCTACGGGGCCATTCAGAGGTCATTGATCATATG | 4.27 | 6.22 | 3.77 | 2.13 | 4.07 | 3.72 | 1.77 | 4.91
TCACATAGGTAAAGGTGAAAGTCGAACGATATGA | 1.65 | 1.65 | 1.26 | 1.26 | 2.34 | 1.44 | -0.0581 | -0.223

Sequence | PBM binding z-score [1] | PBM binding z-score [2] | PBM binding z-score [3] | PBM binding z-score [4] | PBM binding z-score [5] | PBM binding z-score [6] | PBM binding z-score [7] | PBM binding z-score [8]
ATCTCTAGGTAAGACTCAGTTCACTGAAGAACGC | 0.746 | 0.678 | 0.541 | 0.822 | 0.497 | 1.29 | 0.792 | 2.32
CCTACTGGCCCAAAAAGGTCATTGATGCCGATAA | 4.52 | 4.52 | 4.12 | 0.618 | 5.25 | 3.39 | 1.13 | 2.65
AGACTGAGGTTACCAAAGATCAGGGAAACGCTTG | 0.774 | 2 | 1.59 | 0.709 | 2.5 | 2.7 | 0.552 | 0.497
GCTTACGGGTCAAATGTTATAGCATGAATAGAAT | 2.6 | 4.88 | 4.02 | 2.4 | 5.86 | 2.54 | -0.146 | 1.1
TAGCCTAGGTCAGATCGGGCCAGTACACGCTATA | 2.33 | 2.85 | 3.65 | -0.269 | 1.55 | 4.29 | 0.126 | 0.0191
CGGACTAGGTCATTGACAGGACAGTGAATAGTAA | 2.48 | 4.64 | 4.39 | 2.41 | 2.38 | 2.85 | 0.733 | 1.23
TCTAGTTGGTCAAGGGTCACACACTCGAAATGCG | 4.19 | 5.29 | 4.87 | 1.59 | 6.31 | 3.13 | 1.47 | 2.76
TCCGCTAGGTCAACGATGGTCAGCTAATCTGCTA | 3.45 | 3.93 | 4.83 | 1.1 | 2.23 | 3.06 | 1.03 | -0.0724
AGAATGAGGTTATTAAGATCAGGCAATTGCGGTC | 0.685 | 1.05 | 0.712 | 1.89 | 1.65 | 2.22 | 0.632 | 1.24
CGTTCAAGGTCAGAGAGGTCAGTGAATGCCGAGT | 5.35 | 6.32 | 7.17 | 3.83 | 5.61 | 4.37 | 3.21 | 5.8
GCATATAGATAATACAAGGTGAAAGTCCGATTGT | 0.678 | 0.441 | 0.694 | 0.234 | 0.586 | 2.26 | 0.964 | 0.0275
GCTTGTAGATCAAGGTTATGAAAGACTAAGCTAA | 0.411 | 0.306 | 0.25 | -0.2 | 0.623 | 1.36 | -0.196 | -0.036
GCTGCTAGGTCAACTCATGGTCAGCTAAAGCTCG | 3.69 | 5.16 | 5.42 | 1.45 | 2.86 | 3.17 | 1.15 | 0.269
GCTAGTTGGTCAGTAAAAGGTCACACAACGGTCG | 5.29 | 5.75 | 5.52 | 0.797 | 5.56 | 3.76 | 1.74 | 1.75
CCAACTAGGTCATCCAGGACAGTGAATACATTGA | 3.44 | 3.88 | 4.83 | 2.49 | 2.77 | 3.79 | 2.61 | 2.63
TTAACAAGGTGAGCTGAGGTCGTTGATCCAACTC | 1.42 | 1.03 | 1.09 | 0.404 | 1.42 | 4.55 | 2.04 | 1.8
CCAGACCGGTGAAAGGTAACTCAGTCTGGTACGC | 0.414 | 0.36 | -0.096 | -0.727 | 0.696 | 0.429 | -0.178 | -0.186
AACTCTAGGTAAGACTCAGTTCAGTGAAGAACGC | 0.462 | -0.177 | 0.0668 | 0.487 | -0.128 | 0.636 | 0.228 | 1.15
TCTAGCAGGCCAGAGGGTCACTCGAGAGGTACGG | 2.65 | 2.47 | 2.33 | 0.0685 | 2.58 | 1.37 | -0.427 | 0.163

Sequence | PBM binding z-score [1] | PBM binding z-score [2] | PBM binding z-score [3] | PBM binding z-score [4] | PBM binding z-score [5] | PBM binding z-score [6] | PBM binding z-score [7] | PBM binding z-score [8]
TCTATTAGTTGTAGGGCAACCGACGAGTCCGTTT | 0.489 | 0.147 | 0.469 | 1.17 | 0.403 | 0.112 | 0.0984 | 1.13
ATCGCTAGGTAAGACTCAGTTCAGTGAAGAACGC | -0.147 | -0.35 | -0.262 | -0.408 | -0.428 | 0.249 | -0.192 | 0.334
CGTACAGGGTCAGCTAGGCCAGAGTAGGGACGGC | 3.07 | 4.55 | 4.77 | 1.93 | 4.1 | 3.05 | 0.562 | 1.14
CCTTACGGGTCACTGACATGTTATAGCATTTGGA | 3.05 | 4.89 | 4.58 | 2.2 | 5.13 | 2.61 | 0.312 | 1
CGTCCAAGGTCAATGCTAGGTCAGTCAAAGCATT | 5.08 | 7.7 | 6.73 | 3.62 | 5.82 | 4.52 | 2.99 | 3.23
AGTCCAAGTTCATCTAGGTAACGTAAGATATGCT | 2.25 | 2.91 | 3.37 | 4.78 | 2.26 | 2.76 | 0.459 | 5.97
TCTTGTAGATCCATAGAGGTTAAGAAAGTGCGCT | 1.25 | 0.611 | 0.378 | 0.691 | 1.1 | 1.07 | -0.276 | 0.319
AGAATGATGTTACCAAAGATCAGGGAAACGCTTG | -0.737 | 0.0194 | 0.432 | -0.312 | 0.387 | -0.115 | -0.58 | -0.437
AATACAGGGTCACTAGGCCAGAGTAGGTACGAAT | 3.61 | 5.13 | 4.83 | 2.83 | 5.52 | 3.38 | 1.27 | 2.5
TGTCCAAGTTCAAAGGTAACGTAAGTATCCACAC | 2.25 | 4.05 | 3.45 | 4.24 | 5.21 | 3.05 | 0.0637 | 4.33
ACTTACGGGTCAACGAGTTTATAGCACGCGTATA | 3.4 | 5.13 | 5.14 | 3.3 | 5.62 | 3 | 0.511 | 6.13
GCGACTGGGGCATCAGCAGGTTACCAGAACTTAA | 0.768 | 0.911 | 0.328 | -0.241 | 0.262 | 0.858 | -0.159 | -0.517
ACTCGGAGGACAAAGGTTAGAGCTACGCCAGTGA | 1.89 | 2.94 | 1.93 | 0.75 | 1.7 | 1.76 | -0.114 | 0.17
CGACAAAGTTCAAGGTAACGTAACAGAAAGCAGC | 3.7 | 5.27 | 5.99 | 4.29 | 4.69 | 2.8 | 1.02 | 3.11
CAAACTAGGTTACCGGAAGGTCAAAGTCCGCATG | 4.55 | 6.15 | 4.19 | 0.838 | 4.64 | 3.68 | 1.66 | 2.56
TATTGTAGATCAATAGAGGTTAAGAAAGTGCGCT | 1.44 | 1.05 | 0.855 | -0.302 | 1.36 | 2.32 | -0.234 | 0.323
GATACAGGGTCAAGGCCAGAGCACGCGTATTGAT | 3.82 | 5.4 | 4.9 | 2.27 | 5.45 | 3.6 | 1.34 | 1.92
TCCTATAGGTAAATGCTAGGTGAAAGTCCGATCT | 0.372 | 0.374 | 0.00496 | 1.14 | 0.554 | 1.55 | 0.305 | -0.299
